Source: PubChem BioAssay (National Center for Advancing Translational Sciences (NCATS))
This is a sample that favours compounds with a hit; in the whole collection about 3.6% have one here.
VDR inhibitor = vitamin D3 receptor (human) inhibition. P11473. VDR-SRC2-3 peptide fluorescence polarization, 2 h. Potency, µM, for the others: max response, negative = inhibition, actives largely listed as inhibitors. hit rate 0.93% among 400,000; note: potency is the fitted concentration of half-maximal effect; % is set by controls: 0 for no effect and ±100 for the full control effect
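Fluorescence polarization assay of small-molecule disruption of VDR binding to coregulator peptide SRC2-3. Compounds and controls pin-transferred, then read after 2 h incubation at ambient room temperature.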
Rango-impB inh = inhibitors of Rango-importin beta complex formation. Potency, µM (series often up to 92.2 µM), for the others: at the highest dose inhibition of complex formation. hit rate 0.031% among 340,000. Rango CFP/YFP FRET sensor + importin beta, 45 min. Q14974. AID 540263; calls by dose curve;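 note: potency is the fitted concentration of half-maximal effect; 0% = DMSO wells and 100% = buffer wells lacking importin beta; nearly all actives have a fitted effect of over 15% in size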
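FRET biosensor (snurportin 1 IBB flanked by EYFP and cerulean), 50 nM, with compound 5 min, then 0.125 microM importin beta in PBS, 1 mM DTT, 0.02% Tween-20, 0.1% BSA. CFP/YFP ratio read after 45 min at room temperature; pre-read flags interference.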
GCN5L2 inh = blocks human GCN5L2 histone acetyltransferase. hit rate 0.21% among 390,000. Potency, µM (doses to about 58.9 µM), without a hit: at the highest dose activity change, negative = inhibition, actives largely listed as inhibitors. Q92830. GCN5L2 HAT assay, ThioGlo1 CoA-SH fluorescence; note: potency is the fitted concentration of half-maximal effect; % is set by controls: 0 for no effect and ±100 for the full control effect
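GCN5L2 (20 nM) in 50mM HEPES pH 7.5, 0.1mM EDTA, 0.01% Tween-20 preincubated 15 min with compounds at room temperature. Reaction started with H3(1-25) 75uM, acetyl-CoA 70uM, ThioGlo1 50uM; CoA-thiol fluorescence (Ex340/Em540) read at 0 and 20 min.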
PLK1 PBD inh = blocks phosphopeptide binding to human PLK1 polo-box domain | P53350 | Plk1 PBD binding of FITC phosphopeptide, fluorescence polarization | Potency, µM, inactives show max response, negative = inhibition, hits mostly inhibitors | hit rate 2.8% among 360,000 | AID 720504; note: potency is the fitted concentration of half-maximal effect; series mostly up to about 57 µM; % is set by controls: 0 for no effect and ±100 for the full control effect; nearly all actives have a fitted effect of over 65% in size
Target sequence (P53350 whole entry, looked up, the tested form may be a part): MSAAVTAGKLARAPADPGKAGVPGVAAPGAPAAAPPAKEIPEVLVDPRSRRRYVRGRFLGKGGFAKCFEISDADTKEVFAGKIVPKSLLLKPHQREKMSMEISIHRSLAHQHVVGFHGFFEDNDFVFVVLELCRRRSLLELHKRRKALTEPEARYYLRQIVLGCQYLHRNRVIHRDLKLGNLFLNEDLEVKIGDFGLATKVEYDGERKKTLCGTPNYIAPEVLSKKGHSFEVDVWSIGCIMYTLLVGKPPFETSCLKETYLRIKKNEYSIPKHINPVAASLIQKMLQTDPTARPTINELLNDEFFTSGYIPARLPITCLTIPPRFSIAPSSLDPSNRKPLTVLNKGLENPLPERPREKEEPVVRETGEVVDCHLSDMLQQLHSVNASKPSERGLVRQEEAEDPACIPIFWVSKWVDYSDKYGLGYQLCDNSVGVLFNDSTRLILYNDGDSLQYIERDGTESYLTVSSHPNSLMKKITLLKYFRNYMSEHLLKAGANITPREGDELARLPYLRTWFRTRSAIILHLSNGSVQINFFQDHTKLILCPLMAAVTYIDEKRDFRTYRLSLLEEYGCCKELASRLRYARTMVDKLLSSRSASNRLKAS
PI5P4Ka inh = PI5P4K alpha (human) kinase inhibition; PI5P4Kalpha enzyme, ADP-Glo luminescence, 60 min; stronger effect = lower value; hit rate 1.2% among 330,000; AID 652105; max response, %; active = max response of -50% or lower; inconclusive = between -30% and -50%; inactive = -30% or higher; note: value at the top dose of about 77 µM; % is set by controls: 0 for no effect and ±100 for the full control effect
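Quantitative HTS of the MLSMR library against PI5P4Kalpha with substrate. ATP added last at 5 microM final; room temperature, 60 minutes. Remaining ATP depleted, ADP converted and read as luminescence.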
Rango release inh = inhibitors of RanGTP-induced Rango-importin beta complex dissociation | Biochemical FRET Rango-importin beta, RanGTP-induced dissociation | Potency, µM (doses to about 46.1 µM), without a hit: at the highest dose activity change, negative = inhibition | hit rate 0.071% among 340,000 | AID 540253; calls by dose curve; note: potency is the fitted concentration of half-maximal effect; % of control where 0% means no effect; nearly all actives have a fitted effect of over 45% in size
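Two FRET readings bracket the reaction: one 5 min after compound meets Rango–importin beta, another 45 min after RanGTP-RCC1 (0.6 uM Ran, 0.2 uM RCC1, 2 mM GTP) is added. Only the second defines inhibition.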
The depositor's hits bear a star; ? = inconclusive; nt = no result shown; [ ] = dose if it differs, or a comment. Unless noted, calls come from the whole dose curve; as a rule, active = well fitted curve in the direction sought with a large enough effect; inconclusive = small, poorly fitted or top-dose-only effect, or another doubt; inactive = no such curve, though single readings can be large; an effect the other way counts as inactive or inconclusive.

SMILES | VDR inhibitor | Rango-impB inh | GCN5L2 inh | PLK1 PBD inh | PI5P4Ka inh | Rango release inh
Cc1ccc(C(=O)CCS(=O)(=O)c2ccc(Cl)cc2)cc1 | ? | 3% | 1% | ? | 5 | 14%
O=C(O)Cn1cc(C(=S)N2CCCCC2)c2ccccc21 | -24% | -1% | -12% | 15µM* | -13 | -2%
Cc1cccc(-n2c(SCC(=O)Nc3ccc(C)c(C)c3)nc3n[nH]c(C)c3c2=N)c1 | 3% | nt | -1% | nt | nt | nt
CCOc1ccc(-n2c(Cc3ccccc3)nnc2SCc2nc(-c3cccs3)no2)cc1 | -6% | nt | -5% | nt | nt | nt
COc1ccc(CNCc2c(C(=O)O)n(Cc3ccc(F)cc3)c3cc(C)ccc23)cc1OC | 5% | nt | -1% | nt | nt | nt
Cn1cccc1C(=O)NCCc1ccccc1 | 2% | 0% | -4% | -11% | -7 | 1%
COc1ccc(C2Nc3ccccc3C(=O)N2c2ccc(F)cc2)cc1COc1ccc(NC(C)=O)cc1 (stereo not drawn) | 0% | nt | nt | nt | nt | nt
NC(=O)c1c(NC(=S)Nc2ccc(F)cc2)sc2c1CCCC2 | -19% | 0% | 0% | ? | -25 | -3%
CCc1ccccc1NC1=NCC(=O)N1Cc1ccc(OC)cc1 | -11% | 1% | -4% | -13% | 1 | 0%
Cc1ccc(CNC(=O)C2CCN(C(=O)c3cnn(-c4ccccc4)c3-n3cccc3)CC2)cc1 | -7% | nt | -5% | nt | nt | nt
COc1ccc(C2CC(=O)c3c([nH]c(C(=O)OCc4ccccc4)c3C)C2)cc1 (stereo not drawn) | -4% | nt | 4% | nt | nt | nt
COc1ccc(NC2=CC(c3ccc(OC)cc3)N(c3ccc(OC)cc3)C2=O)cc1 (stereo not drawn) | -27% | -4% | -1% | 24µM* | 1 | 1%
Cn1c(SCC(=O)c2ccccc2)nnc1-c1cccc(N)c1 | -6% | -5% | -5%[0.501 µM] | 24µM* | 2 | -12%
CC1CCN(S(=O)(=O)N2CCCC(C(=O)NCc3ccc(F)cc3)C2)CC1 (stereo not drawn) | 79µM* | 3% | 1% | 27µM* | -13 | 1%
Nc1ccc(Br)c2cccnc12 | -12% | ? | 0% | 8.4µM* | -3 | -14%
O=C(CSc1n[nH]c(=O)[nH]c1=O)N1CCCCCC1 | ? | -3% | -20% | 27µM* | -14 | -4%
COc1cc(/C=N/n2c(C3CCCCC3)n[nH]c2=S)cc(Br)c1O | 11% | -12% | -8% | -7% | -62* | -9%
Cc1nn(CC(O)CN2c3ccccc3Sc3ccccc32)c(C)c1Br (stereo not drawn) | ? | -1% | -10% | 3.8µM* | 7 | 9%
COc1cc(O)c2c(c1)C(=O)c1cc(C)cc(O)c1C2=O | 22µM* | nt | -4% | nt | nt | nt
Cc1cc(NC(=O)CSc2nnnn2-c2ccccc2)no1 | 17% | 0% | 0% | -2% | 1 | -23%
COc1ccc(OC)c(-n2c(=S)[nH]c3c(sc(=S)n3-c3ccccc3C)c2=O)c1 | ? | 0% | -10% | ? | -22 | -9%
Cc1cc(C(F)(F)F)c(C#N)c(N2CCOCC2)n1 | ? | 4% | -2% | 3.4µM* | ? | 0%
S=c1[nH]nc(-c2ccc(Cl)cc2Cl)n1Cc1ccccc1 | 28µM* | 1% | -4% | 3.8µM* | ? | -3%
COc1ccc(CNC(=O)CCC2N=C3c4ccccc4N=C(SCc4ccc(F)cc4)N3C2=O)cc1 (stereo not drawn) | 3% | nt | -8% | nt | nt | nt
COC(=O)c1ccccc1NC(=S)NC(=O)c1ccc(C)cc1 | ? | 3% | 34% | ? | 3 | -5%
SMILES | VDR inhibitor | Rango-impB inh | GCN5L2 inh | PLK1 PBD inh | PI5P4Ka inh | Rango release inh
COc1cc(S(=O)(=O)NCCc2c(C)[nH]c3ccccc23)c(C)cc1C | -12% | nt | -3% | nt | nt | nt
Cc1cccc(N(C(=O)CNC(=O)c2ccco2)C(C(=O)NC2CCCC2)c2ccncc2)c1 (stereo not drawn) | 8% | 2% | -1% | -5% | -7 | 0%
NC(=O)NC(CC(=O)NCCc1ccc(S(N)(=O)=O)cc1)c1ccccc1Cl (stereo not drawn) | -4% | 0% | 0% | 7% | 10 | -2%
O=C(CCCCn1c(=O)c2ccccc2n(Cc2ccc(Cl)cc2)c1=O)NCc1ccccc1Cl | -6% | nt | -4% | nt | nt | nt
Cc1noc(C)c1-c1nc(N(C)Cc2ccco2)c2ccccc2n1 | 28µM* | nt | -12% | nt | nt | nt
CCc1ccc(Cc2cnc(NC(=O)c3ccc4c(c3)CC(c3ccccc3)OC4=O)s2)cc1 (stereo not drawn) | 5% | nt | 0% | nt | nt | nt
C=C(C)COc1ccc2c(CC)cc(=O)oc2c1 | ? | 0% | 1% | 13µM* | -22 | 14%
